Several values for one entry are separate records, joined by “and”; a condition that tells them apart may be missing. Equal entries are not always repeated. Out of some 5,500 compounds screened, about 2,000 (36%) were called active. Roughly 18% stayed inconclusive and do not appear here. Rule as the data show it: active = normalized growth mostly below about 0.91 (no sharp cut-off); inconclusive = no clear call, values can overlap the other calls; inactive = mostly above about 0.92. The list shows a part of the results.
Experiment: chemical genetic growth profiling, strain panel (AID 1159580);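 also: tested at 20 µM; growth read once vehicle control cultures reached saturation at 30 °C; 1 = growth at the plate median or of vehicle wells; lower values mean less growth of the strain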
Conditions: growth OD

Measured: normalized growth

NNCCc1ccccc1
inactive: S. cerevisiae deletion strains, locus YJR066W, strain TOR1, active compounds read low 0.945 | S. cerevisiae deletion strains, locus YJR075W, strain HOC1, active compounds read low 0.986 | S. cerevisiae deletion strains, locus YKL009W, strain mrt4, active compounds read low 0.995 | S. cerevisiae deletion strains, locus YKL068W, active compounds read low 0.986 | S. cerevisiae deletion strains, locus YKL085W, strain MDH1 (second series), active compounds read low 0.998 | S. cerevisiae deletion strains, locus YKL085W, strain MDH1, active compounds read low 0.998 | S. cerevisiae deletion strains, locus YKL160W, strain elf1, active compounds read low 1 | S. cerevisiae deletion strains, locus YKL190W, strain CNB1, active compounds read low 0.966 | S. cerevisiae deletion strains, locus YKR001C, strain vps1, active compounds read low 0.992 | S. cerevisiae deletion strains, locus YKR026C, strain gcn3, active compounds read low 1.01 | S. cerevisiae deletion strains, locus YKR091W, strain srl3, active compounds read low 1.01 | S. cerevisiae deletion strains, locus YLL001W, strain dnm1, active compounds read low 1 | S. cerevisiae deletion strains, locus YLL026W, active compounds read low 1 | S. cerevisiae deletion strains, locus YLL041C, strain sdh2, active compounds read low 1 | S. cerevisiae deletion strains, locus YLR027C, strain aat2, active compounds read low 1.01 | S. cerevisiae deletion strains, locus YLR039C, strain RIC1, active compounds read low 0.897 | S. cerevisiae deletion strains, locus YLR058C, strain SHM2, active compounds read low 0.974 | S. cerevisiae deletion strains, locus YLR102C, strain apc9, active compounds read low 0.991 | S. cerevisiae deletion strains, locus YLR113W, strain HOG1, active compounds read low 0.987 | S. cerevisiae deletion strains, locus YLR221C, strain rsa3, active compounds read low 1.01 | S. cerevisiae deletion strains, locus YLR258W, strain gsy2, active compounds read low 1.01 | S. cerevisiae deletion strains, locus YLR262C, strain YPT6 (second series), active compounds read low 0.969 | S. cerevisiae deletion strains, locus YLR262C, strain YPT6, active compounds read low 0.858 | S. cerevisiae deletion strains, locus YLR268W, strain sec22, active compounds read low 1.05 | S. cerevisiae deletion strains, locus YLR320W, strain mms22, active compounds read low 1.02 | S. cerevisiae deletion strains, locus YLR330W, strain CHS5, active compounds read low 0.994 | S. cerevisiae deletion strains, locus YLR342W, strain FKS1 (second series), active compounds read low 0.997 | S. cerevisiae deletion strains, locus YLR342W, strain FKS1, active compounds read low 1.02 | S. cerevisiae deletion strains, locus YLR357W, strain rsc2, active compounds read low 0.969 | S. cerevisiae deletion strains, locus YLR370C, strain arc18, active compounds read low 1.01 | S. cerevisiae deletion strains, locus YLR371W, strain rom2, active compounds read low 0.966 | S. cerevisiae deletion strains, locus YLR384C, strain iki3, active compounds read low 1.01 | S. cerevisiae deletion strains, locus YLR418C, strain cdc73, active compounds read low 0.965 | S. cerevisiae deletion strains, locus YML016C, strain PPZ1, active compounds read low 0.989 | S. cerevisiae deletion strains, locus YML032C, strain rad52, active compounds read low 0.996 | S. cerevisiae deletion strains, locus YML120C, strain ndi1, active compounds read low 1.01 | S. cerevisiae deletion strains, locus YML124C, strain tub3, active compounds read low 0.986 | S. cerevisiae deletion strains, locus YMR058W, strain fet3, active compounds read low 1 | S. cerevisiae deletion strains, locus YMR078C, strain ctf18, active compounds read low 0.969 | S. cerevisiae deletion strains, locus YMR125W, strain sto1, active compounds read low 0.999 | S. cerevisiae deletion strains, locus YMR129W, active compounds read low 1 | S. cerevisiae deletion strains, locus YMR205C, strain PFK2, active compounds read low 1.02 | S. cerevisiae deletion strains, locus YMR223W, strain ubp8, active compounds read low 0.95 | S. cerevisiae deletion strains, locus YMR231W, strain pep5, active compounds read low 1.01 | S. cerevisiae deletion strains, locus YMR263W, strain SAP30, active compounds read low 1 | S. cerevisiae deletion strains, locus YMR307W, strain GAS1, active compounds read low 1 | S. cerevisiae deletion strains, locus YNL067W, strain RPL9B, active compounds read low 0.981 | S. cerevisiae deletion strains, locus YNL071W, strain lat1, active compounds read low 1.01 | S. cerevisiae deletion strains, locus YNL128W, strain TEP1, active compounds read low 1.01 | S. cerevisiae deletion strains, locus YNL153C, strain GIM3, active compounds read low 0.99 | S. cerevisiae deletion strains, locus YNL175C, strain NOP13, active compounds read low 1 | S. cerevisiae deletion strains, locus YNL183C, strain NPR1, active compounds read low 0.958 | S. cerevisiae deletion strains, locus YNL197C, strain WHI3, active compounds read low 0.996 | S. cerevisiae deletion strains, locus YNL209W, strain ssb2, active compounds read low 1 | S. cerevisiae deletion strains, locus YNL224C, strain SQS1, active compounds read low 0.99 | S. cerevisiae deletion strains, locus YNL233W, strain BNI4, active compounds read low 0.999 | S. cerevisiae deletion strains, locus YNL248C, strain rpa49, active compounds read low 1.02 | S. cerevisiae deletion strains, locus YNL250W, strain rad50, active compounds read low 0.983 | S. cerevisiae deletion strains, locus YNL271C, strain bni1, active compounds read low 0.994 | S. cerevisiae deletion strains, locus YNL298W, strain CLA4, active compounds read low 0.997 | S. cerevisiae deletion strains, locus YNL307C, strain MCK1, active compounds read low 0.987 | S. cerevisiae deletion strains, locus YNL322C, strain KRE1 (second series), active compounds read low 1.02 | S. cerevisiae deletion strains, locus YNL322C, strain KRE1, active compounds read low 0.988 and 0.996 | S. cerevisiae deletion strains, locus YNR049C, strain mso1, active compounds read low 1.01 | S. cerevisiae deletion strains, locus YNR052C, strain pop2, active compounds read low 0.991 | S. cerevisiae deletion strains, locus YOL006C, strain TOP1, active compounds read low 0.983 | S. cerevisiae deletion strains, locus YOL012C, strain htz1 0.89 | S. cerevisiae deletion strains, locus YOL147C, strain pex11, active compounds read low 0.986 | S. cerevisiae deletion strains, locus YOR001W, strain rrp6, active compounds read low 1.01 | S. cerevisiae deletion strains, locus YOR061W, strain CKA2, active compounds read low 0.964 | S. cerevisiae deletion strains, locus YOR069W, strain VPS5, active compounds read low 0.993 | S. cerevisiae deletion strains, locus YOR070C, strain gyp1, active compounds read low 1 | S. cerevisiae deletion strains, locus YOR080W, strain dia2, active compounds read low 1.01 | S. cerevisiae deletion strains, locus YOR083W, strain WHI5 (second series), active compounds read low 1 | S. cerevisiae deletion strains, locus YOR083W, strain WHI5, active compounds read low 0.988 | S. cerevisiae deletion strains, locus YOR106W, strain vam3, active compounds read low 1.02 | S. cerevisiae deletion strains, locus YOR136W, strain idh2, active compounds read low 0.973 | S. cerevisiae deletion strains, locus YOR144C, strain elg1, active compounds read low 0.987 | S. cerevisiae deletion strains, locus YOR184W, strain ser1, active compounds read low 0.981 | S. cerevisiae deletion strains, locus YOR231W, strain MKK1, active compounds read low 0.982 | S. cerevisiae deletion strains, locus YOR265W, strain rbl2, active compounds read low 1 | S. cerevisiae deletion strains, locus YOR270C, strain vph1, active compounds read low 1.11 | S. cerevisiae deletion strains, locus YOR290C, strain snf2, active compounds read low 1 | S. cerevisiae deletion strains, locus YOR316C, strain cot1, active compounds read low 0.984 | S. cerevisiae deletion strains, locus YPL051W, strain arl3, active compounds read low 1.01 | S. cerevisiae deletion strains, locus YPL078C, strain atp4, active compounds read low 1 | S. cerevisiae deletion strains, locus YPL106C, strain sse1, active compounds read low 0.977 | S. cerevisiae deletion strains, locus YPL240C, strain hsp82, active compounds read low 1 | S. cerevisiae deletion strains, locus YPL241C, strain CIN2, active compounds read low 0.994 | S. cerevisiae deletion strains, locus YPL256C, strain CLN2, active compounds read low 0.958 | S. cerevisiae deletion strains, locus YPR119W, strain clb2, active compounds read low 0.981 | S. cerevisiae deletion strains, locus YPR141C, strain kar3, active compounds read low 0.968 | S. cerevisiae deletion strains, locus YPR163C, strain tif3, active compounds read low 0.989 | S. cerevisiae deletion strains, locus YPR167C, strain met16, active compounds read low 0.985 | S. cerevisiae deletion strains, strain wtn01, active compounds read low 0.992 | S. cerevisiae strains, strain wild type, active compounds read low 0.981

Source: PubChem BioAssay AID1159580 (chemical genetic matrix, 2015)
